# Test results published in PubChem BioAssay (Tox21).
# Inconclusive results are not listed. Unmarked numbers belong to inactive results. Calls follow the shape of the dose curve; as a rule, active = well fitted activation curve with a large enough effect in the signal ratio in the repeat runs (not every such curve was filed as active); inconclusive = weak or mixed curves, or effect the other way; inactive = flat fitted curve, though single readings scatter; the % refers to the signal ratio.
# Experiment: qHTS assay to identify small molecule agonists of the endoplasmic reticulum stress response signaling pathway (AID 1159516)
# Conditions: ESRE-bla HeLa, ER stress beta-lactamase reporter, 5 h; series mostly up to 61 µM; activation: at the top concentration
# Description: National Center for Advancing Translational Sciences [NCATS]
# NIH Chemical Genomics Center [NCGC]
# U.S. Environmental Protection Agency [EPA]
# National Institutes of Environmental Health Sciences [NIEHS]
# National Toxicology Program [NTP]
# U.S. Food and Drug Administration [FDA]
# Endoplasmic Reticulum (ER) plays an important role in cellular signaling, protein folding/maturation, stress response, lipid biosynthesis, calcium storage and release etc. Under stress conditions, proteins in ER misfold or unfold, and leading to the expression of ER stress responsive genes. ER stress has been associated with a variety of pathophysiological conditions such as cancer, inflammation, neurodegenerative diseases, diabetes, ischemic heart disease etc. To identify the compounds that induce ER stress response, an ER stress reporter cell line, CellSensor ESRE-bla HeLa (Life Technologies, Carlsbad, CA) containing a beta-lactamase reporter gene under control of the Endoplasmic reticulum Stress Response Element (ESRE) was used to screen Tox21 10K compound library.
# Tox21 Assay Protocol Summary:
# ESRE-bla HeLa cells were dispensed at 1,500 cells/6 uL of assay medium per well into black wall/clear-bottom 1536-well plates using a Multidrop Combi (ThermoFisher Scientific, Waltham, MA) dispenser. After the assay plates were incubated at 37 C and 5% CO2 for an overnight, 23 nL of compounds dissolved in DMSO, positive controls or DMSO only was transferred to the assay plate by a Pintool station (Kalypsys, San Diego, CA). The assay plates were incubated at 37 C and 5% CO2 for 5 hr. One uL of LiveBLAzer B/G FRET substrate (Life Technologies) was added using a Flying Reagent Dispenser (Aurora Discovery, San Diego, CA) and the plates were incubated at room temperature for 2 hr. Fluorescence intensity (405 nm excitation, 460 nm and 530 nm emissions) was measured using an Envision plate reader (PerkinElmer, Shelton, CT).
# % is scaled to controls: 0 for no effect and ±100 for the full control effect.
row,Structure (SMILES),activation
1,CCC(C)(CCCC(C)C)OC(C)=O (stereo not given),-0.476%
2,CC1=CCC(O)(C(C)C)CC1 (stereo not given),4.46%
3,CCCOC(=O)CC,3.61%
4,Nc1ccn([C@@H]2O[C@H](CO)[C@@H](O)C2O)c(=O)n1 (stereo not given in full),-0.0768%
5,O=C1NC(=O)C2CC=CCC12 (stereo not given),1.6%
6,CC1(C)[C@@H]2CC[C@@]1(C)[C@H](O)C2,-0.255%
7,CC(=O)c1ccc2ccccc2c1,1.11%
8,O=C(O)CNC(=O)c1ccc(CO)o1,0.0957%
9,CCN(CC#N)c1cccc(C)c1,-0.752%
10,CCCC(=O)O[C@]1(C(=O)CC)CC[C@H]2[C@@H]3CCC4=CC(=O)CC[C@]4(C)[C@H]3[C@@H](O)C[C@@]21C,-3.78%
11,[Ca+2],0.711%
12,CC1(C)OC[C@@H](COC(=O)CCc2ccc(OC[C@@H](O)CNCCNC(=O)N3CCOCC3)cc2)O1,0.164%
13,CCCCN1C=CN(C)C1,-1.94% [at 28.5 µM]
14,CC(CC=O)CC(C)(C)C (stereo not given),-0.826%
15,O=C(CO)[C@@H](O)[C@H](O)[C@@H](O)CO,0.906%
16,CCCCOC(=O)CCC(C)=O,-6.54%
17,CC/C=C\CCOC(C)OCC (stereo not given),-4.51%
18,C[N+](C)(CCOc1ccccc1)Cc1cccs1,-1.1%
19,O=[N+]([O-])c1cncn1CCN1CCOCC1,-2.45%
20,CC1CCC(CO)CC1 (stereo not given),7.3% [at 78.8 µM]

row,Structure (SMILES),activation
1,COc1cc(C(=O)OC(COCCC(C)C)CN2CCOCC2)cc(OC)c1OC (stereo not given),1.25%
2,CC(C)c1ccc2ncccc2c1,1.66%
3,C1CCC2(CCCCO2)OC1,2.59%
4,C=CCCCCCCCCC(=O)OCC,-1.06%
5,CN(C)CCN(C)CCN(C)C,0.028%
6,CCN1C=CN(C)C1C (stereo not given),-0.306% [at 78.8 µM]
7,C[C@H]1[C@H](NC(=O)/C(=N/OC(C)(C)C(=O)O)c2csc(N)n2)C(=O)N1S(=O)(=O)O (stereo in doubt),0.685%
8,CCCCN(CCC(=O)OCC)C(C)=O,-0.62%
9,CN(C)[C@@H]1C(=O)C(C(=O)NCN2CCCC2)=C(O)[C@@]2(O)C(=O)C3=C(O)c4c(O)cccc4[C@@](C)(O)C3C[C@@H]12 (stereo not given in full),1.02%
10,CC(=O)N1C[C@H](O)C[C@H]1C(=O)O,1.09%
11,Cc1cccc(C)c1NC(=O)CC12CCCN1CCC2,-2.97%
12,CO[C@@]1(NC(=O)C(C(=O)O)c2ccc(O)cc2)C(=O)N2C(C(=O)O)=C(CSc3nnnn3C)CO[C@@H]21 (stereo not given in full),3.99%
13,Cc1c(N)c(=O)n(-c2ccccc2)n1C,-0.553%
14,O=C(O)CNC(=O)c1ccccc1,0.273%
15,O=C(O)Cc1csc(-c2ccc(Cl)cc2)n1,-1.45%
16,C[N+]1(C)[C@@H]2CC(OC(=O)[C@H](CO)c3ccccc3)C[C@H]1[C@@H]1O[C@@H]12 (stereo not given in full),-5.63%
17,CC12CCC(C(=O)C1=O)C2(C)C (stereo not given),-4.58% [at 78.8 µM]
18,CCOC(=O)c1ccccc1,-2.72%
19,C=C(C)C(=O)OCCOCCOCCOCCOC(=O)C(=C)C,3.68%
20,OCCc1ccccn1,-2.48%
